The values below come from ChEMBL document CHEMBL1961873, “Compounds: GSK PKIS; Assays: Nanosyn kinase panel” (2012).

Experiment [1] concerns the target Mitogen-activated protein kinase 3 (Homo sapiens) (UniProt P27361). Particulars: at 1 µM.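 Further: values are mean percent inhibition of MAPK3.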
The target in experiment [2] is SRSF protein kinase 3 (Homo sapiens) (UniProt Q9UPE1). The note with it: at 0.1 µM.
Experiment [3] shares this target. The note with it: at 1 µM.
For experiment [4], the target named is Mitogen-activated protein kinase 14 (Homo sapiens) (UniProt Q16539). Particulars: at 0.1 µM.
The target is the same in experiment [5]. Particulars: at 1 µM.
Experiment [6] addresses Mitogen-activated protein kinase 11 (Homo sapiens) (UniProt Q15759). The note with it: at 0.1 µM.
The target is the same in experiment [7]. The note with it: at 1 µM.
For experiment [8], the target named is T1, Mitogen-activated protein kinase 13 (Homo sapiens) (UniProt O15264).
T1 sequence (whole entry): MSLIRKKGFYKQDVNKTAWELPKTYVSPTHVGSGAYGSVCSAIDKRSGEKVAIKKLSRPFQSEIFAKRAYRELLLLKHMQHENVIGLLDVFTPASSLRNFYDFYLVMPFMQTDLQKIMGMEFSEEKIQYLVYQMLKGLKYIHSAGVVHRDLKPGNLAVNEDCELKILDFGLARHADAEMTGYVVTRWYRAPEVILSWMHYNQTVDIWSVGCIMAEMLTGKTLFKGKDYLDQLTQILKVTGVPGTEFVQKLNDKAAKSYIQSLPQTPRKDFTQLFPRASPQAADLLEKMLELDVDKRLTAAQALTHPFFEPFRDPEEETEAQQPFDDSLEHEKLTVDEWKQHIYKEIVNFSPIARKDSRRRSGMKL
Particulars: at 0.1 µM.

The target in experiment [9] is T1, Mitogen-activated protein kinase 13 (Homo sapiens). Particulars: at 1 µM.
Experiment [10] has as its target T2, Mitogen-activated protein kinase 12 (Homo sapiens) (UniProt P53778).
T2 sequence (whole entry): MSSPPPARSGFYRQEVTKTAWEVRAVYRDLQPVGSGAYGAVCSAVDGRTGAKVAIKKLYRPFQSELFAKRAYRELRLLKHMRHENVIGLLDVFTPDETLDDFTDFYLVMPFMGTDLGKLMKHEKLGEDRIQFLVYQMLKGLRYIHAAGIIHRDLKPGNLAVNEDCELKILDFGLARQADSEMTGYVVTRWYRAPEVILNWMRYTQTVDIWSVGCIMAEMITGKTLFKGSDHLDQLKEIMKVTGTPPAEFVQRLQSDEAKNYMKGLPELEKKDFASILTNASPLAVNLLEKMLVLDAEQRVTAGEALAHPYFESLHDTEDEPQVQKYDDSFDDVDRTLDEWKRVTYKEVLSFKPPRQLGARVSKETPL
Particulars: at 0.1 µM.

Experiment [11] deals with T2, Mitogen-activated protein kinase 12 (Homo sapiens). Particulars: at 1 µM.
For experiment [12], the target named is SRSF protein kinase 1 (Homo sapiens) (UniProt Q96SB4). Particulars: at 0.1 µM.
The target is the same in experiment [13]. The note with it: at 1 µM.
The target in experiment [14] is Phosphatidylinositol 4,5-bisphosphate 3-kinase catalytic subunit alpha isoform (Homo sapiens) (UniProt P42336). The note with it: at 0.1 µM.
Experiment [15] shares this target. Particulars: at 1 µM.
For experiment [16], the target named is T3, Phosphatidylinositol 4,5-bisphosphate 3-kinase catalytic subunit delta isoform (Homo sapiens) (UniProt O00329).
T3 sequence (whole entry): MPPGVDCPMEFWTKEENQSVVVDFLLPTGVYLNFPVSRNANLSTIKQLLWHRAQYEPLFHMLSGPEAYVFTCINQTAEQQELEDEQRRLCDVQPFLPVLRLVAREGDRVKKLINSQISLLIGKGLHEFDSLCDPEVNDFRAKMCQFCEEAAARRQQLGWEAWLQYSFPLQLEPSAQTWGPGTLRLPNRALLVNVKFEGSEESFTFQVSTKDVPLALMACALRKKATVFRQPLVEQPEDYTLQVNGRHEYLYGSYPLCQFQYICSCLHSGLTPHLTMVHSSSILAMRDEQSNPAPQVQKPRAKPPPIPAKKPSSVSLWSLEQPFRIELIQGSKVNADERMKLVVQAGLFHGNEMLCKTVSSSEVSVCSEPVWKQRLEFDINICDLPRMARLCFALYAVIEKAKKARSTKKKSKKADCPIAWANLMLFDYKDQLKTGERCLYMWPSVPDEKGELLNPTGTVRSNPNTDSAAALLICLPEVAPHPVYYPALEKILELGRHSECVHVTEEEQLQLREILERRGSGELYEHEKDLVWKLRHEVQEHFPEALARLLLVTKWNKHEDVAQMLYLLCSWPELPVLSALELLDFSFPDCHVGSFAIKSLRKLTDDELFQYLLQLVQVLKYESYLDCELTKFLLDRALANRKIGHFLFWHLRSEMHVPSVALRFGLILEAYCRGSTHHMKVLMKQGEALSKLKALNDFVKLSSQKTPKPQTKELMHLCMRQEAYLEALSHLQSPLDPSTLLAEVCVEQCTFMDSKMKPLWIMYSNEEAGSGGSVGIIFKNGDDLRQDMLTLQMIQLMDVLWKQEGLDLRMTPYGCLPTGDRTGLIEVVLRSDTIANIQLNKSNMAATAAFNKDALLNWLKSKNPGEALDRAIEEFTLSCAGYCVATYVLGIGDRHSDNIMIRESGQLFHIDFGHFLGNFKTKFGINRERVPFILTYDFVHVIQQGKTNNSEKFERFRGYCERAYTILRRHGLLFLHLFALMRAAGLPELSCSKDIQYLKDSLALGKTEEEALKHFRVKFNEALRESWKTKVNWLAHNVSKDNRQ
The note with it: at 0.1 µM.

In experiment [17] the target is T3, Phosphatidylinositol 4,5-bisphosphate 3-kinase catalytic subunit delta isoform (Homo sapiens). The note with it: at 1 µM.
Experiment [18] addresses Phosphatidylinositol 4-kinase beta (Homo sapiens) (UniProt Q9UBF8). The note with it: at 0.1 µM.
Experiment [19] has the same target. Particulars: at 1 µM.
The target of experiment [20] is Sphingosine kinase 1 (Homo sapiens) (UniProt Q9NYA1). Particulars: at 0.1 µM.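 Further: mean percent inhibition of SPHK1 activity, measured within the GSK PKIS screening panel.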
Chain of Sphingosine kinase 1 (Homo sapiens) (Q9NYA1 whole entry): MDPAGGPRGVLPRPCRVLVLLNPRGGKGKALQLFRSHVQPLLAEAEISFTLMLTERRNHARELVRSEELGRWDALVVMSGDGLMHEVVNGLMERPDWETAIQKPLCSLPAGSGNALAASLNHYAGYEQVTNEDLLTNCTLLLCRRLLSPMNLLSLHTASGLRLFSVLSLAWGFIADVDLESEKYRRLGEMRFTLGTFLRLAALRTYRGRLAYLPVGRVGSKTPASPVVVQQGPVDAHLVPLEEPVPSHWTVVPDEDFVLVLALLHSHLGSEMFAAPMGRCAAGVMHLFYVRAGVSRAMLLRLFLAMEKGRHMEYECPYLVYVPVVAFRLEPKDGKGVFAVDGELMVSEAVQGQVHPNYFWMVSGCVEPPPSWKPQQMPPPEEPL

Chain of SRSF protein kinase 3 (Homo sapiens) (Q9UPE1 whole entry): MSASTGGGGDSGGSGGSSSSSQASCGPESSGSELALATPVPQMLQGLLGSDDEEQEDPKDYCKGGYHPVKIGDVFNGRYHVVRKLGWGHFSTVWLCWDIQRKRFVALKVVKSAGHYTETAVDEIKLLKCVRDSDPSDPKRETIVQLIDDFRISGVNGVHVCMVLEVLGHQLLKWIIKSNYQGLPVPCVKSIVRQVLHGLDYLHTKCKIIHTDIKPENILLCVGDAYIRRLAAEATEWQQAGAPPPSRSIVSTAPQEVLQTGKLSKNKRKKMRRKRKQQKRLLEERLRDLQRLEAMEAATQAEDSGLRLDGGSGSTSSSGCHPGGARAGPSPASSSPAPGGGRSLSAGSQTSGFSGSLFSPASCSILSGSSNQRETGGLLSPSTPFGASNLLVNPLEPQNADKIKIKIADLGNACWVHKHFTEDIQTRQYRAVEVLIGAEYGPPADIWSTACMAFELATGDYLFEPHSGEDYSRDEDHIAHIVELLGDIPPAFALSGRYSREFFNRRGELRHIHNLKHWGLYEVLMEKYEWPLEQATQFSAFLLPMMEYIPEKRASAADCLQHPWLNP
Chain of Phosphatidylinositol 4-kinase beta (Homo sapiens) (Q9UBF8 2-816 limits assumed): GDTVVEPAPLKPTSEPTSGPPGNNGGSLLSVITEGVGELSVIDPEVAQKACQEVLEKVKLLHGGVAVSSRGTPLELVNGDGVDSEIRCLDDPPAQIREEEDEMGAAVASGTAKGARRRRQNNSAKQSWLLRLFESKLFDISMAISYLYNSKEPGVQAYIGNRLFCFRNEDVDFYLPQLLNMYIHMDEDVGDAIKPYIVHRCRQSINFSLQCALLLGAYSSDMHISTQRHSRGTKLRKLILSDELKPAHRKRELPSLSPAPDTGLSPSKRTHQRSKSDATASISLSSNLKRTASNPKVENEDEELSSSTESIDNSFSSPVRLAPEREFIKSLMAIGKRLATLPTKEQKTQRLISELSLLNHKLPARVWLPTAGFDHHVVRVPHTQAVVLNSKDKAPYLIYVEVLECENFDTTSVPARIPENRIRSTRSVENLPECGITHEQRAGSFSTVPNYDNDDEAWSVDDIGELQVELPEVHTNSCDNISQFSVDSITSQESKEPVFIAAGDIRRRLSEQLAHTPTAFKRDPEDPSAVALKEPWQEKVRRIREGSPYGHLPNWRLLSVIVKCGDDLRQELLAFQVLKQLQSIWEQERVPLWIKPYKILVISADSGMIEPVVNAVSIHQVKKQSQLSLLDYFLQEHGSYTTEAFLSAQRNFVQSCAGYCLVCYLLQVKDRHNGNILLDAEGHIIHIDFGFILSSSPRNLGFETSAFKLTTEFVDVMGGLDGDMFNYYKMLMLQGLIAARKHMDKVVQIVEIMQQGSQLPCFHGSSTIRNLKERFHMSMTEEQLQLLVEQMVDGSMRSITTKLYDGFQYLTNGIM
Chain of Mitogen-activated protein kinase 11 (Homo sapiens) (Q15759 whole entry): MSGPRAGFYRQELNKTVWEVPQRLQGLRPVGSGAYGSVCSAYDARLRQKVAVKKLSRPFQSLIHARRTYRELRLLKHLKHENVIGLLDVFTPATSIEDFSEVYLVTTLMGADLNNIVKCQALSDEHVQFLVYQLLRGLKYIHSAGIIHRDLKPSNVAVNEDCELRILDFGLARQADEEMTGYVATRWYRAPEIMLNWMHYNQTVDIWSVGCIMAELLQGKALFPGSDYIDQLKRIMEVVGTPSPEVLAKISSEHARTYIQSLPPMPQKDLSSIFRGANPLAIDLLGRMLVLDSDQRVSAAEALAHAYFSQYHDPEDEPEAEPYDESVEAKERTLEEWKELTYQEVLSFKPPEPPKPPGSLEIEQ
Chain of SRSF protein kinase 1 (Homo sapiens) (Q96SB4 whole entry): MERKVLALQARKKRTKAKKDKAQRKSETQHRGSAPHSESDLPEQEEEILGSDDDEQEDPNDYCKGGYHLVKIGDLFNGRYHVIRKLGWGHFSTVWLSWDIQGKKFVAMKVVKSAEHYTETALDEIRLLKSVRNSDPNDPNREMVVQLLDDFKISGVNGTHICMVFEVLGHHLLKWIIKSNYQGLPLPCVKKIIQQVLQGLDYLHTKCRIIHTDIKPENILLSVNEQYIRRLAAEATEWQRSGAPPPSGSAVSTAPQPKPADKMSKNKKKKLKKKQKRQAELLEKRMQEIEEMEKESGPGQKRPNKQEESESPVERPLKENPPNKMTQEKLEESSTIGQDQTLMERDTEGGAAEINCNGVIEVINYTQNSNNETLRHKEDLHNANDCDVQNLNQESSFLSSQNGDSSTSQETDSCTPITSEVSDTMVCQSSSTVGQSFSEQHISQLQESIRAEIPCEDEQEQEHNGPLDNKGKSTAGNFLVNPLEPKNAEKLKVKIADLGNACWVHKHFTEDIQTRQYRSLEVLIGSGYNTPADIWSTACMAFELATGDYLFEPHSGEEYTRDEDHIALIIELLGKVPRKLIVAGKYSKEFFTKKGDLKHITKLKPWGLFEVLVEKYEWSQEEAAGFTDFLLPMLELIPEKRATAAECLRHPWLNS
Chain of Mitogen-activated protein kinase 3 (Homo sapiens) (P27361 whole entry): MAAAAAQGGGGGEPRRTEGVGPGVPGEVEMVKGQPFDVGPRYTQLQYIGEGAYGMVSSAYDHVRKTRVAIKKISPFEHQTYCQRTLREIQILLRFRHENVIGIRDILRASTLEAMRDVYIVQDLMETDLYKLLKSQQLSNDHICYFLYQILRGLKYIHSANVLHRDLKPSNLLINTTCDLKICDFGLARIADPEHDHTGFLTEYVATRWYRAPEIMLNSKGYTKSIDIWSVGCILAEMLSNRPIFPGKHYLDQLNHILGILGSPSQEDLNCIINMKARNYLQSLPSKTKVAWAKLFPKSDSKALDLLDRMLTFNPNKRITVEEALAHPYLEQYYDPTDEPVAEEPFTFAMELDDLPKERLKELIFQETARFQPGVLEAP
Chain of Mitogen-activated protein kinase 14 (Homo sapiens) (Q16539 whole entry): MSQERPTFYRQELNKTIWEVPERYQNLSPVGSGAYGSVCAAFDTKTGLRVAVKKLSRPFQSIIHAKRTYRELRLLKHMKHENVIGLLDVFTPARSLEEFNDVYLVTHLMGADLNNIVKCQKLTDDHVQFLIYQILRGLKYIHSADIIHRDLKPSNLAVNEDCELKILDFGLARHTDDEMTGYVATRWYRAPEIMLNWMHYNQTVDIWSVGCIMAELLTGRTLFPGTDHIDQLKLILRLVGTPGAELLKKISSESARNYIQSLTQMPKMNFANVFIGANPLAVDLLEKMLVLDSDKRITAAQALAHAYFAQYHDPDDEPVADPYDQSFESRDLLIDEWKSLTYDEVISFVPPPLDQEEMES
Chain of Phosphatidylinositol 4,5-bisphosphate 3-kinase catalytic subunit alpha isoform (Homo sapiens) (P42336 whole entry, canonical isoform): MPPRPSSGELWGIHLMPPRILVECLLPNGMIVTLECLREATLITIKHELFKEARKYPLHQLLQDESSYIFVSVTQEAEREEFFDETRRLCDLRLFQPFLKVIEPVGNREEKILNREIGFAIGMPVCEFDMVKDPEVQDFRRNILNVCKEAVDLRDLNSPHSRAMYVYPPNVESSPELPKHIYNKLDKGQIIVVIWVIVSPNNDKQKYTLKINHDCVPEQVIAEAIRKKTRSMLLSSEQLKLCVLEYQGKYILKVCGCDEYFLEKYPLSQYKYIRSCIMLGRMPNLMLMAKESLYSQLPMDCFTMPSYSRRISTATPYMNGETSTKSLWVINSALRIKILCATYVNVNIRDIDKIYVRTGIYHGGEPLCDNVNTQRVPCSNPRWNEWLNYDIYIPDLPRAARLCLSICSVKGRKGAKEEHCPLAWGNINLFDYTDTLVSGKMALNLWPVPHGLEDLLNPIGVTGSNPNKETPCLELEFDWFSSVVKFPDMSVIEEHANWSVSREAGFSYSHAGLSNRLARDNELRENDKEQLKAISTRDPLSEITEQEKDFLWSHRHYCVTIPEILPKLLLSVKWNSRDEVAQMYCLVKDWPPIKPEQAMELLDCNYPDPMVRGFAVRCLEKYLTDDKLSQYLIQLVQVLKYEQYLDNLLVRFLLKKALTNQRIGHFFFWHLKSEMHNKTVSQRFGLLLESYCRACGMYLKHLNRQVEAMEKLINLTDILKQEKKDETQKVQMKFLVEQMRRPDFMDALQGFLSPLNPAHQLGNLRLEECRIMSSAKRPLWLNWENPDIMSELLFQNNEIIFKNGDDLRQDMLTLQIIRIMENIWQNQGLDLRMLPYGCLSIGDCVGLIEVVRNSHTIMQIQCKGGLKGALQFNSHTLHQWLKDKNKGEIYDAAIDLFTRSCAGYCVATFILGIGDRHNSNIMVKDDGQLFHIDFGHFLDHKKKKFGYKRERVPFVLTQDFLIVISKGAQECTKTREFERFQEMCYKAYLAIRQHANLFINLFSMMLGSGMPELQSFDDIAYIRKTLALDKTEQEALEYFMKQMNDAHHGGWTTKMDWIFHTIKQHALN

Broadly, the inhibition is the drop in the measured response relative to a control, in per cent. As for `CCn1c(-c2nonc2N)nc2ccccc21`, the inhibition in experiment [1] was 1.82%; in [2], 2.33%; in experiment [3], 1.24%; in experiment [4], 1.01%; in experiment [5], 4.34%; in experiment [6], 3.58%. Besides, the inhibition in experiment [7] is 4.06%; in [8], 2.36%; in [9] it was 3.3%; in [10] it was 0.66%; in experiment [11] it was 1.22%; in experiment [12], -2.61%. The inhibition was -2.83% in [13]; 3.75% in [14]; 1.82% in [15]; 3.37% in experiment [16]; 3.25% in experiment [17]; 7.06% in [18]. For the same compound, the inhibition in experiment [19] was 0.95%; in [20] it was 0.28%.
For the compound `c1ccc(COc2ccc(Nc3ncnc4ccc(-c5ccco5)cc34)cc2)cc1`, the inhibition is 1.18% in experiment [1]; -1.34% in experiment [2]; -0.68% in experiment [3]; 2.18% in experiment [4]; 2.81% in experiment [5]; 1.43% in experiment [6]. The inhibition in experiment [7] is 0.27%; in [8] it was 0.6%; in experiment [9] it was -0.53%; in experiment [10], 0.76%; in experiment [11] it was 0.69%; in experiment [12], -1.86%. Further, the inhibition in experiment [13] is -1.65%; in [14], 0.06%; in experiment [15] it was 2.59%; in experiment [16], 3.33%; in experiment [17], 4.52%; in experiment [18], -1.76%. For the same compound, the values for the inhibition in experiment [19] and in experiment [20] were -1.04% and 1.84%, respectively.
Take `CN1CCC(n2cnc(-c3ccc(F)cc3)c2-c2ccnc(Nc3ccccc3)n2)CC1`: the inhibition in experiment [1] was 6.33%; in experiment [2], 0.1%; in [3] it was -0.07%; in [4] it was 84.1%; in [5], 90.8%; in experiment [6] it was 50.7%. The inhibition in experiment [7] is 81.4%; in experiment [8], 3.08%; in experiment [9] it was 22.5%; in experiment [10] it was 3.56%; in [11], 9.03%; in experiment [12] it was -1.25%. Besides, the inhibition in [13] was -1.27%; in experiment [14], 1.36%; in experiment [15], 1.8%; in [16], -0.07%; in experiment [17] it was 4.79%; in experiment [18] it was -0.93%. In addition, the inhibition in experiment [19] was determined as 1.36%; in [20], 1.77%.
As to `CCOc1ccc2c(-c3ccnc(Nc4cccc(C(F)(F)F)c4)n3)cnn2n1`, the inhibition in [1] was 2.69%; in experiment [2], -2.63%; in experiment [3], 1.62%; in [4], 3.75%; in experiment [5], 1.48%; in [6], 5.24%. Moreover, the inhibition in [7] was 2.69%; in experiment [8], 1.99%; in [9] it was 0.75%; in experiment [10] it was 0.81%; in experiment [11] it was 0.81%; in [12] it was -3.06%. Moreover, the inhibition in experiment [13] was -3.22%; in [14] it was 2.25%; in experiment [15] it was 3.21%; in experiment [16], -0.36%; in experiment [17] it was 0.32%; in experiment [18], -2.42%. Further, the inhibition in experiment [19] is -0.91%; in experiment [20] it was 0.68%.
With `CCn1cc(-c2ccnc3[nH]ccc23)c(-c2cccc(NC(=O)Nc3ccc(OCc4ccccc4)cc3)c2)n1`, the inhibition in experiment [1] was 0.79%; in experiment [2] it was -1.98%; in [3], -1.89%; in experiment [4], 0.81%; in experiment [5], 1.53%; in experiment [6] it was 5.07%. Also, the inhibition was 3.29% in [7]; -0.53% in experiment [8]; -2.06% in experiment [9]; -1.09% in experiment [10]; -0.76% in [11]; -3.33% in [12]. In addition, the inhibition is -4.16% in [13]; -0.66% in experiment [14]; 0.08% in experiment [15]; -0.3% in experiment [16]; 1.17% in experiment [17]; 2.47% in [18]. Moreover, the inhibition in experiment [19] was -1.05%; in experiment [20], -0.21%.
As for `c1cc(-c2cnn3nc(N4CCOCC4)ccc23)nc(NC2CC2)n1`, the inhibition in experiment [1] was found to be 3.9%; in [2], 2.15%; in experiment [3], 9.24%; in [4], 6.66%; in experiment [5], 16.6%; in experiment [6], 3.09%. The inhibition was 13.1% in experiment [7]; 6.27% in experiment [8]; 19.7% in experiment [9]; 0.63% in experiment [10]; 13.6% in experiment [11]; -1.17% in experiment [12]. For the same compound, the inhibition in experiment [13] came to 1.29%; in [14], 2.09%; in [15], 6.22%; in experiment [16], 1.85%; in experiment [17], 4.21%; in experiment [18] it was 0.77%. In addition, the inhibition in experiment [19] was 21%; in experiment [20], -1.93%.
On to `Fc1ccc(-c2cc(-c3c[nH]nc3-c3ccccn3)ccn2)cc1`, for which the inhibition in experiment [1] is 4.81%; in [2], -1.32%; in experiment [3] it was 1.09%; in experiment [4], 5.14%; in [5] it was 37%; in [6], 5.12%. The inhibition is 12.5% in experiment [7]; -1% in [8]; 3.97% in [9]; 2.24% in [10]; 3.28% in [11]; -0.82% in experiment [12]. Also, the inhibition in [13] was 1.31%; in experiment [14] it was 4.44%; in [15], 3.51%; in experiment [16] it was 2.06%; in experiment [17] it was 3.22%; in experiment [18], -6.09%. Further, the results for the inhibition in experiment [19] and in experiment [20] were -0.81% and 1.6%, respectively.
